In PubChem BioAssay (NCI):
This is part of a sample that, as a whole, favours compounds with a hit. Of some 83,000 tested, about 20% had one in any assay.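 Assay: single dose, 48 h. Readout: percent growth (0 = no net growth; negative = cell death). Active: <10.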 Values without a mark were called inactive. Active and inactive are the calls of the source.

What was measured:
Test in all cases: NCI-60 one-dose screen, 48 h (100 = growth as untreated, 0 = no growth, -100 = all killed)
Conditions in all cases: 10 µM unless noted
NCI-H23 lung = test system: NCI-H23 lung
NCI-H226 lung = test system: NCI-H226 lung
NCI-H322M lung = test system: NCI-H322M lung
HOP-62 NSCLC = test system: HOP-62 NSCLC
NCI-H460 lung = test system: NCI-H460 lung
HOP-92 NSCLC = test system: HOP-92 NSCLC
NCI-H522 lung = test system: NCI-H522 lung
A549/ATCC NSCLC = test system: A549/ATCC NSCLC
786-0 renal = test system: 786-0 renal
COLO 205 colon = test system: COLO 205 colon
DU-145 prostate = test system: DU-145 prostate
K-562 leukemia = test system: K-562 leukemia
MALME-3M melanoma = test system: MALME-3M melanoma
MDA-MB-231 breast = test system: MDA-MB-231 breast
RXF 393 renal = test system: RXF 393 renal
SF-268 CNS = test system: SF-268 CNS
SF-295 CNS = test system: SF-295 CNS
SF-539 CNS = test system: SF-539 CNS
UACC-257 melanoma = test system: UACC-257 melanoma
M14 melanoma = test system: M14 melanoma

Row | Structure (SMILES) | growth (NCI-H23 lung) | growth (NCI-H226 lung) | growth (NCI-H322M lung) [%] | growth (HOP-62 NSCLC) | growth (NCI-H460 lung) | growth (HOP-92 NSCLC) | growth (NCI-H522 lung) | growth (A549/ATCC NSCLC) | growth (786-0 renal) | growth (COLO 205 colon) | growth (DU-145 prostate) | growth (K-562 leukemia) | growth (MALME-3M melanoma) | growth (MDA-MB-231 breast) | growth (RXF 393 renal) | growth (SF-268 CNS) | growth (SF-295 CNS) | growth (SF-539 CNS) | growth (UACC-257 melanoma) | growth (M14 melanoma)
1 | C[C@]12CC[C@H]3[C@@H](C[C@@H]4SC(Nc5ccccc5)=N[C@@]45CC(O)CC[C@]35C)[C@@H]1CCC2O (stereo not given in full) | 67.3% | 63.9% | 78.4 | 34.2% | 6.06% (active) | 104% | 25.8% | 57.1% | -49.7% (active) | 57.1% | 14.2% | 4.96% (active) | 71.2% | 35.8% | -32.3% (active) | 9.68% (active) | 7.36% (active) | -34.3% (active) | 69.3% | 53.4%
2 | C/C(=C\c1ccn(-c2ccc(N)cc2C(F)(F)F)n1)[C@@H]1C[C@@H]2O[C@]2(C)CCC[C@H](C)[C@H](O)[C@@H](C)C(=O)C(C)(C)[C@@H](O)CC(=O)O1 | 19.9% | 59.4% | 23.4 | 24.5% | 9.25% (active) | 57% | 0.465% (active) | 9.78% (active) | 16.4% | -6.04% (active) | -14.1% (active) | 6.1% (active) | 39.9% | 16.4% | 9.23% (active) | 22.5% | 2.39% (active) | 3.05% (active) | 37.9% | -12.6% (active)
3 | CCN(CC)c1ccc2c(c1)OC(N)=C(C#N)C2c1cc(OC)c2c(c1)OCO2 (stereo not given) | 17.8% | 29% | 47.1 | 42% | 3.22% (active) | 38.2% | -41.7% (active) | 19.8% | 15.5% | -42.8% (active) | -3.69% (active) | 17.5% | 61.1% | 4.28% (active) | 30.9% | 21.3% | 17% | 3.37% (active) | 77.7% | 7.87% (active)
4 | COc1ccc(C(=O)c2cc(OC)c(OC)c(OC)c2)cc1OC(C)=O | 31% | 102% | 42 | 25.2% | 7.92% (active) | 50.9% | 10.3% | 22.4% | 26.5% | 16.3% | 4.78% (active) | 10.4% | 78% | 33.8% | 49.3% | 41.9% | 15.4% | 6.23% (active) | 55.7% | 4.11% (active)
5 | Cc1cccc(N2CCN(C(C)C#N)CC2)c1 (stereo not given) | 97.6% | 96.6% | 93.8 | 107% | 109% | 91.4% | 88.9% | 107% | 90.3% | 105% | 107% | 98.4% | 102% | 104% | 105% | 103% | 84.6% | 104% | 97.9% | 105%
6 | COc1cc2ncnc(Nc3ccc(F)c(Cl)c3)c2cc1OCC(=O)N1CCN(C)CC1 | 98.1% | 102% | 26.6 | 96.9% | 104% | 75.1% | 39.2% | 76.9% | 70.9% | 104% | 62.6% | 82.8% | 96.5% | 94.7% | 88.8% | 73.6% | 92.8% | 98.2% | 104% | 97.5%
7 | CCCC(C)C1(CC)C(=O)NC(=O)N(C)C1=O (stereo not given) | 100% | 85.5% | 100 | 85.1% | 106% | 92% | 80.7% | 79.1% | 94.3% | 99.6% | 107% | 102% | 90.1% | 107% | 119% | 100% | 102% | 96.4% | 83.6% | 101%
8 | Nc1c(F)cc(-c2nc3cc(F)ccc3[se]2)cc1Br | 17.4% | -16.3% (active) | 46.9 | 39.8% | 3.18% (active) | 49.7% | 67.1% | 22.5% | 95.4% | 5.84% (active) | 98.8% | 98.5% | 87% | 17.8% | 74.8% | 98.6% | 74.5% | 87.6% | 85.4% | 88%
9 | O=C(CC1(O)C(=O)N(Cc2ccccc2)c2ccccc21)c1ccc(C(=O)NCC2CCC3(CC2)OOC2(CCCCC2)OO3)cc1 (stereo not given) | -72.2% (active) | -34.8% (active) | 65.2 | -48.2% (active) | -51.4% (active) | -72% (active) | -28% (active) | -53.6% (active) | -73.1% (active) | -52.9% (active) | -100% (active) | -48.3% (active) | -73% (active) | -65.8% (active) | -81% (active) | -62% (active) | 10.7% | -83.2% (active) | -21% (active) | 13.1%
10 | CCOC(=O)[C@@H](C)C[C@H](Cc1ccccc1)NC(=O)c1csc([C@@H](C[C@H](C(C)C)N(C)C(=O)[C@H](CCC(C)C)NC(=O)[C@H]2CCCCN2C)OC(C)=O)n1 | 25.3% | 27.7% | 28.2 | 13.8% | 5.8% (active) | -1.79% (active) | -27% (active) | 8.64% (active) | 3.93% (active) | -75.2% (active) | 15.7% | 7.91% (active) | 33.1% | 1.66% (active) | 12.6% | 22.1% | 12.2% | -10.2% (active) | 46.9% | -7.2% (active)
11 | CC(=O)ONc1ccc([N+](=O)[O-])c(C(F)(F)F)c1 | 92.1% | 97.8% | 108 | 80% | 109% | 99.6% | 97.8% | 95.3% | 97.6% | 106% | 108% | 105% | 111% | 102% | 115% | 95.3% | 97.8% | 93.5% | 110% | 98.8%
12 | O=[N+]([O-])c1cc([N+](=O)[O-])c(Cl)cc1Cl | -56.4% (active) | -59% (active) | 40.6 | -73.9% (active) | -45.8% (active) | -80.1% (active) | -69.6% (active) | 39.9% | -67.8% (active) | -75.7% (active) | -85.3% (active) | -9.49% (active) | -68.4% (active) | -86.5% (active) | -90.6% (active) | -80.2% (active) | -70.4% (active) | -83.2% (active) | -68.9% (active) | -96.8% (active)
13 | CCn1c2ccccc2c2cc(C(=O)c3cccc4c3CCCN4)ccc21 | 100% | 92.2% | 102 | 95.7% | 101% | 101% | 115% | 106% | 99% | 102% | 102% | 101% | 107% | 98.1% | 104% | 102% | 103% | 111% | 113% | 96.9%
14 | O=C1NC(=O)C(=Cc2ccc(OCCCCC3CCCCC3)c(Cl)c2)C(=O)N1 | 96.7% | 102% | 105 | 89.7% | 93.8% | 87.4% | 81.1% | 92.6% | 88.2% | 112% | 106% | 88.3% | 110% | 100% | 103% | 99.7% | 94% | 92.8% | 107% | 86.6%
